In all, about 140,000 sequences were measured (“enrichment ratio after two sorts for PhoP signalling”: median about 0, highest 2% from about 11 on). The sample holds the highest values, similar sequences and a random draw of the others, so the mix is not that of the screen.
B1: PhoQ; a variant is named by its letters at X, in order, P23837 (parent)
chain: MKKLLRLFFPLSLRVRFLLATAAVVLVLSLAYGMVALIGYSVSFDKTTFRLLRGESNLFYTLAKWENNKLHVELPENIDKQSPTMTLIYDENGQLLWAQRDVPWLMKMIQPDWLKSNGFHEIEADVNDTSLLLSGDHSIQQQLQEVREDDDDAEMTHSVAVNVYPATSRMPKLTIVVVDTIPVELKSSYMVWSWFIYVLSANLLLVIPLLWVAAWWSLRPIEALAKEVRELEEHNRELLNPATTRELTSLVRNLNRLLKSERERYDKYRTTLTDLTHSLKTPLXXLQXXLRSLRSEKMSVSDAEPVMLEQISRISQQIGYYLHRASMRGGTLLSRELHPVAPLLDNLTSALNKVYQRKGVNISLDISPEISFVGEQNDFVEVMGNVLDNACKYCLEFVEISARQTDEHLYIVVEDDGPGIPLSKREVIFDRGQRVDTLRPGQGVGLAVAREITEQYEGKIVAGESMLGGARMEVIFGRQHSAPKDE

Variants of: B1
Assay: enrichment ratio after two sorts for PhoP signalling (ratio (wild type AVST 3.29)); higher = more functional
Conditions: with PhoP (E. coli)

| Variant | enrichment ratio |
| --- | --- |
| VSTM | 14.3 |
| VCTM | 23 |
| KCTM | ≤ 0.25 |
| VSWM | 2.15 |
| VFTM | ≤ 0.25 |
| NSTM | ≤ 0.25 |
| EPCV | ≤ 0.25 |
| PQFI | ≤ 0.25 |
| IWAV | ≤ 0.25 |
| PCTF | ≤ 0.25 |
| RWFD | ≤ 0.25 |
| AILQ | 13.6 |
| ADLQ | 3.02 |
| KCLQ | ≤ 0.25 |
| LQLQ | ≤ 0.25 |
| ASTA | 9.73 |
| ACLR | 8.18 |
| VHLQ | ≤ 0.25 |
| ACLQ | 11.6 |
| PLLQ | ≤ 0.25 |
| ALLQ | 14.7 |
| ASLR | 3.29 |
| ASLQ | 11.8 |
| FDLT | ≤ 0.25 |
| DGHY | ≤ 0.25 |

| Variant | enrichment ratio |
| --- | --- |
| FIKM | ≤ 0.25 |
| HWCE | ≤ 0.25 |
| SDKP | ≤ 0.25 |
| YSIR | ≤ 0.25 |
| WSFS | ≤ 0.25 |
| KRRI | ≤ 0.25 |
| SLHA | ≤ 0.25 |
| IGLE | ≤ 0.25 |
| TPMA | ≤ 0.25 |
| KSGA | ≤ 0.25 |
| ELRR | ≤ 0.25 |
| FQKN | ≤ 0.25 |
| CNES | ≤ 0.25 |
| IDKS | ≤ 0.25 |
| TVPS | ≤ 0.25 |
| GGLQ | 3.13 |
| MGLQ | 16 |
| MGLR | ≤ 0.25 |
| TGLQ | 9.97 |
| ATLQ | 11.5 |
| MFLQ | ≤ 0.25 |
| AYLQ | 0.526 |
| AQLQ | 5.87 |
| TKLQ | 6.41 |
| AKLQ | 41.4 |

| Variant | enrichment ratio |
| --- | --- |
| HKLQ | ≤ 0.25 |
| AGLQ | 13.5 |
| NIMF | ≤ 0.25 |
| YKKL | ≤ 0.25 |
| ESDI | ≤ 0.25 |
| PSMS | ≤ 0.25 |
| WGKP | ≤ 0.25 |
| QAMN | ≤ 0.25 |
| HVTY | ≤ 0.25 |
| SCTY | 15.6 |
| TCTY | 14.7 |
| VCTY | ≤ 0.25 |
| LSTY | ≤ 0.25 |
| KCTY | ≤ 0.25 |
| DNQA | ≤ 0.25 |
| WMWR | ≤ 0.25 |
| GEYP | ≤ 0.25 |
| DMMD | ≤ 0.25 |
| ACMW | ≤ 0.25 |
| ACVG | 4.01 |
| ACMF | 14.4 |
| ACGF | 6.85 |
| ACVA | 3.46 |
| ACMK | 17.8 |
| ACMR | 1.61 |

| Variant | enrichment ratio |
| --- | --- |
| ACWF | ≤ 0.25 |
| ACGA | ≤ 0.25 |
| ACMT | 10.1 |
| ACMG | 14.3 |
| ACMA | 34.1 |
| PYWL | ≤ 0.25 |
| DKNN | ≤ 0.25 |
| FTRE | ≤ 0.25 |
| QRLI | ≤ 0.25 |
| FFKH | ≤ 0.25 |
| NCDG | ≤ 0.25 |
| QIFY | ≤ 0.25 |
| VWPM | ≤ 0.25 |
| ACGG | 4.87 |
| ACVC | 1.02 |
| ACIG | 12.3 |
| ACMI | 21 |
| ACWQ | ≤ 0.25 |
| ACMQ | 31.7 |
| ACMS | 8.75 |
| ACMV | 7.12 |
| WGDV | ≤ 0.25 |
| VHHQ | ≤ 0.25 |
| TTPE | ≤ 0.25 |
| MDFT | ≤ 0.25 |

| Variant | enrichment ratio |
| --- | --- |
| RPHC | ≤ 0.25 |
| NELR | ≤ 0.25 |
| MQVH | 2.29 |
| TPTT | ≤ 0.25 |
| NQCE | ≤ 0.25 |
| SQQI | 2.33 |
| SNQI | 12.5 |
| DNQI | 22.9 |
| SPAY | ≤ 0.25 |
| SNYI | 0.257 |
| SNCE | ≤ 0.25 |
| SNAY | 14.8 |
| DNQN | ≤ 0.25 |
| SQCE | 24.1 |
| DMQI | ≤ 0.25 |
| SLQI | 5.02 |
| REHF | ≤ 0.25 |
| APRY | ≤ 0.25 |
| WCFP | ≤ 0.25 |
| VRKW | ≤ 0.25 |
| HDVL | ≤ 0.25 |
| SLKT | ≤ 0.25 |
| PVHR | ≤ 0.25 |
| GYTV | ≤ 0.25 |
| YWVH | ≤ 0.25 |

| Variant | enrichment ratio |
| --- | --- |
| HHYP | ≤ 0.25 |
| SNDH | ≤ 0.25 |
| SNSA | 13.1 |
| SNHF | ≤ 0.25 |
| SNCA | 16.8 |
| SNHI | ≤ 0.25 |
| SQTH | 3.03 |
| SQCA | 8.55 |
| SRSA | ≤ 0.25 |
| SQCK | 9.83 |
| SQSA | 3.01 |
| SNCI | 21.8 |
| SQCI | 15.6 |
| DNPA | ≤ 0.25 |
| ILGQ | ≤ 0.25 |
| SFVQ | ≤ 0.25 |
| YVYP | ≤ 0.25 |
| FFCP | ≤ 0.25 |
| LDYA | ≤ 0.25 |
| SICI | 21 |
| SSPM | 0.954 |
| SSGD | ≤ 0.25 |
| SSWM | 6.76 |
| SSGM | 13.4 |
| SITW | 4 |

| Variant | enrichment ratio |
| --- | --- |
| SICE | 1.33 |
| SQTM | 6.18 |
| SICV | 16.6 |
| SILH | 3.1 |
| KYCV | ≤ 0.25 |
| SSTM | 21.4 |
| DMMP | ≤ 0.25 |
| NRRM | ≤ 0.25 |
| YLRW | ≤ 0.25 |
| TKFH | ≤ 0.25 |
| LSNL | ≤ 0.25 |
| EACR | ≤ 0.25 |
| HEFW | ≤ 0.25 |
| LKYV | ≤ 0.25 |
| SICS | 16.9 |
| SLTM | 12.5 |
| SIAM | 20.8 |
| WLTM | ≤ 0.25 |
| TSVM | 3.12 |
| KSVM | ≤ 0.25 |
| SSVM | 17.6 |
| KYAM | ≤ 0.25 |
| SICA | 8.12 |
| PLTM | ≤ 0.25 |
| KYCS | ≤ 0.25 |

| Variant | enrichment ratio |
| --- | --- |
| SIMD | 4.7 |
| DEHQ | ≤ 0.25 |
| SHVQ | ≤ 0.25 |
| KNSF | ≤ 0.25 |
| EDWM | ≤ 0.25 |
| PVLM | ≤ 0.25 |
| VLTM | ≤ 0.25 |
| SIGM | 9.86 |
| SICG | 22 |
| LLTM | ≤ 0.25 |
| FICK | ≤ 0.25 |
| TLTM | 19 |
| SIWM | ≤ 0.25 |
| KYCG | ≤ 0.25 |
| FICM | 12.9 |
| SICK | 14.6 |
| FIGM | ≤ 0.25 |
| WICG | ≤ 0.25 |
| NHYV | ≤ 0.25 |
| EHWN | ≤ 0.25 |

Source: a collection of fitness landscapes (doi:10.1126/science.1257360)
